Shown are actives, neighbours in structure and some others; about 2.2% of the full set was active somewhere.
CCT chaperon mod = modulators of cytosolic chaperonin (CCT/TRiC) activity. purified chaperonin ATPase assay, HTRF ADP detection, 30 min. activity change, % (test concentration not listed), hits read low. hit rate 0.3% among 360,000; in the data active = activity change below about -30%; note: % is set by controls: 0 for no effect and ±100 for the full control effect
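We incubate TRiC, 40 or 20 nM final, with library compounds at 76 uM and 10 uM ATP for 30 min at 37 °C. ADP formed is detected with Transcreener HTRF reagents after 30 min at room temperature.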
uPA generation = blocks generation of uPA at the cell surface. cell surface uPA generation assay, qHTS. Potency, µM (doses to about 38.3 µM), inactives show at the top dose activity change, negative = inhibition, usual class: inhibitors. hit rate 0.31% among 330,000. AID 540303; active = well fitted inhibition curve with a large enough effect; inconclusive = small, poorly fitted or top-dose-only effect; inactive = no such curve, though single readings can be large or run the other way; tested in mouse RAW 264.7 cells; note: potency is the fitted concentration of half-maximal effect; % is set by controls: 0 for no effect and ±100 for the full control effect; nearly all actives have a fitted effect of over 55% in size
GLP-1R inv ag = acts as inverse agonist at human GLP-1 receptor; P43220; HEK293 GLP-1R CRE-luciferase, luminescence, 24 h; GLP-1R form is constitutively active; Potency, µM (titrated, usually from 38.3 µM), for the others: at the top dose activity change, negative = inhibition, most hits filed as inhibitors; hit rate 1.6% among 410,000; AID 624417; note: potency is the fitted concentration of half-maximal effect; % is set by controls: 0 for no effect and ±100 for the full control effect; nearly all actives have a fitted effect of over 55% in size
Target sequence (P43220 whole entry, looked up): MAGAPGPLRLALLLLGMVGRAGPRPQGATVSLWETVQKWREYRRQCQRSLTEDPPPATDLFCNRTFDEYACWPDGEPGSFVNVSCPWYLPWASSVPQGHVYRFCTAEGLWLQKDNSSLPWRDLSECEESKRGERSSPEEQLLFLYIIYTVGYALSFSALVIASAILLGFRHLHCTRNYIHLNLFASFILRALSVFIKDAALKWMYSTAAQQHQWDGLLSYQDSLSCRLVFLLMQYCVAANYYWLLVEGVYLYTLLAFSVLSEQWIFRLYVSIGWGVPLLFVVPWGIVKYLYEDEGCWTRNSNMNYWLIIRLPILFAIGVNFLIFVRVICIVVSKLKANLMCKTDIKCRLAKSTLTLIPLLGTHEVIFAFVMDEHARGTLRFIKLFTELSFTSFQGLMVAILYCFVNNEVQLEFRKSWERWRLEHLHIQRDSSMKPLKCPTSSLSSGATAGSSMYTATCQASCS
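HEK293 cells stably co-expressing constitutively active GLP-1R and a cAMP-responsive luciferase reporter were seeded in DMEM with 10% Nu serum, given compounds after 12 h, and incubated 24 h at 37 deg C. Luminescence was then read.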
GLP1R ag = activates the human GLP-1 receptor. P43220. HEK293 GLP-1R CRE-luciferase, luminescence, 4-6 h; cells express a hypersensitive GLP-1R form. Potency, µM (titrated, usually from 45.6 µM), without a hit: top-dose activation, usual class: activators. hit rate 0.007% among 380,000. AID 624172; note: potency is the fitted concentration of half-maximal effect; % of control where 0% means no effect
HEK293 tox = cytotoxicity in counter-screen for GLP-1R inverse agonists; HEK293 cAMP-luciferase reporter cells, luminescence, 24 h; AID 624418; Potency, µM (doses to about 38.3 µM), for inactives: top-dose activity change, negative = inhibition, usual class: inhibitors; hit rate 0.13% among 410,000;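 note: loss of luciferase light is scored as toxicity; potency is the fitted concentration of half-maximal effect; % is set by controls: 0 for no effect and ±100 for the full control effect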
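Here, cytotoxicity is scored as loss of luminescence. The MLSMR collection was tested on cells seeded in medium containing 10% Nu serum, with a 24 hr compound exposure preceded by 12 hours of culture.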
MmCpn inh = inhibitors of Methanococcus maripaludis chaperonin TRiC (MmCpn). Potency, µM (series often up to 76.9 µM), inactives show at the highest dose activity, negative = inhibition, actives largely listed as inhibitors. purified Mm-Cpn ATPase, ADP Transcreener TR-FRET. hit rate 0.031% among 330,000. AID 504842; note: potency is the fitted concentration of half-maximal effect; % is set by controls: 0 for no effect and ±100 for the full control effect; nearly all actives have a fitted effect of over 80% in size
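Eu-cryptate anti-ADP/ADP-d2 competition gives a ratio inversely related to ADP. Enzyme at 25 nM was pre-exposed to compound for 10 min, then given 10 uM ATP for 30 min, 37°C throughout.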
An asterisk follows results filed as active; [ ] = dose if it differs, or a comment. Unless noted, calls come from the whole dose curve; as a rule, active = well fitted curve in the direction sought with a large enough effect; inconclusive = small, poorly fitted or top-dose-only effect, or another doubt; inactive = no such curve, though single readings can be large; an effect the other way counts as inactive or inconclusive.

For CCOC(=O)CC(NC(=O)CCc1c(C)nc2c(c1C)c(=O)n(C)c(=O)n2C)c1ccc(OCC)c(OC)c1 (centres undefined) the results were GLP-1R inv ag -9.8%, GLP1R ag -2.3% and HEK293 tox 3.4%.
For COc1ccc(C(=O)NC(Nc2ccccc2)C(Cl)(Cl)Cl)cc1 (centres undefined) the results were CCT chaperon mod -4.3, uPA generation 2.0%, GLP-1R inv ag 7.08µM*, GLP1R ag -4.6%, HEK293 tox -17.6% and MmCpn inh 1.6%.
Cn1c(SCc2ccccc2)nc(N)c(N=O)c1=O was read as CCT chaperon mod -1.0, uPA generation 3.55µM*, GLP-1R inv ag -15.3%, GLP1R ag -0.3% and HEK293 tox -19.4%.
Screening CCCCNC(=S)N1CCN(C(c2ccccc2)c2ccccc2)CC1 returned CCT chaperon mod -1.6, uPA generation -3.7%, GLP-1R inv ag 8.91µM*, GLP1R ag 9.0%, HEK293 tox -2.4% and MmCpn inh -6.6%.
COc1ccc(CCNC(=O)CCCn2c(=O)c3ccccc3n(Cc3ccccc3)c2=O)cc1OC was read as GLP-1R inv ag -6.8%, GLP1R ag 0.5% and HEK293 tox -6.2%.
CCN1/C(=C/c2ccc3cc(C)ccc3[n+]2C)Sc2ccc3sccc3c21 was read as CCT chaperon mod 0.8, uPA generation 10µM*, GLP-1R inv ag inconclusive, GLP1R ag -7.4%, HEK293 tox inconclusive and MmCpn inh inconclusive.
Screening COc1ccc(/C=C2\SC(=O)N(CCNC(=O)C3=COCCO3)C2=O)cc1 returned CCT chaperon mod 1.3, uPA generation 7.08µM*, GLP-1R inv ag -26.6%, GLP1R ag 4.9%, HEK293 tox inconclusive and MmCpn inh 0.6%.
COc1ccc(OC)c2sc(NC(=O)CCS(=O)(=O)c3ccccc3)nc12 was read as CCT chaperon mod 0.6, uPA generation 7.08µM*, GLP-1R inv ag 16.8%, GLP1R ag 3.8% and HEK293 tox 2.9%.
O=C1CC(c2cccc(Cl)c2Cl)c2cc3c(cc2N1)OCCO3 (centres undefined) was read as GLP-1R inv ag 0.7%, GLP1R ag 0.8% and HEK293 tox 0.3%.
Screening COc1ccc([C@@H]2[C@@H]3C(=O)N(C(C)(C)C)C(=O)[C@@H]3[C@]3(Cc4ccc(Cl)cc4)C(=O)N(c4ccc(OC)cc4)C(=O)N23)cc1 returned CCT chaperon mod 0.2, uPA generation 4.9%, GLP-1R inv ag -9.8%, GLP1R ag 0.7%, HEK293 tox -3.3% and MmCpn inh 1.6%.
`CC(=O)Nc1sc2c(c1C#N)CCCC2` gave CCT chaperon mod -3.4, uPA generation -6.0%, GLP-1R inv ag 13.5%, GLP1R ag 11.8% and HEK293 tox 18.3%.
O=C(NC(=S)Nc1ccccn1)c1ccccc1 was read as CCT chaperon mod -0.3, uPA generation inconclusive, GLP-1R inv ag 10µM*, GLP1R ag -7.2%, HEK293 tox inconclusive and MmCpn inh 1.2%.
Screening Cc1cccn2cc(CSc3nnc(Nc4ccc(C(C)C)cc4)s3)nc12 returned CCT chaperon mod -2.8, uPA generation 11.9%, GLP-1R inv ag 10µM*, GLP1R ag 4.7%, HEK293 tox -10.6% and MmCpn inh -13.5%.
`Cc1cccc(NC(=S)N(CCc2nc3cc(C)c(C)cc3[nH]2)Cc2cccnc2)c1` gave CCT chaperon mod 2.8, uPA generation -1.7%, GLP-1R inv ag -12.3%, GLP1R ag 0.0%, HEK293 tox -2.4% and MmCpn inh 2.7%.
Screening Cc1sc(-n2cccc2)c(C(C)NC(=O)Nc2cccc(C(F)(F)F)c2)c1C (centres undefined) returned GLP-1R inv ag 8.91µM* and HEK293 tox -6.7%.
For O=C(Nc1ccc(Cl)c(S(=O)(=O)N2CCOCC2)c1)c1ccc2c(c1)OCCO2 the results were CCT chaperon mod -2.6, uPA generation -2.2%, GLP-1R inv ag -27.7%, GLP1R ag 2.5%, HEK293 tox -19.5% and MmCpn inh -2.0%.
`C[C@@H]1ON(C)[C@H]2C[C@H]3c4[nH]c5ccc(-c6ccc7c(c6)OCO7)cc5c4CCN3C[C@@H]12` gave CCT chaperon mod -72.9*, GLP-1R inv ag inconclusive, GLP1R ag 2.5% and HEK293 tox 0.2%.
CC(C)c1ccc(NC(=O)CSc2nc(=O)n(Cc3cccnc3)c3c2CCC3)cc1 was read as GLP-1R inv ag 7.1% and HEK293 tox -1.6%.
For Cc1nn(C(C)C)c(C)c1CN1CCC(C(=O)Nc2cccc(-c3cccc(F)c3)c2)CC1 the results were CCT chaperon mod -2.3, uPA generation inconclusive, GLP-1R inv ag 5.01µM*, GLP1R ag 4.1%, HEK293 tox inconclusive and MmCpn inh 0.4%.
Screening COc1cc(/C=N/Nc2nc(Nc3ccccc3)nc(-n3nc(C)cc3C)n2)cc(OC)c1OC returned CCT chaperon mod -4.9, uPA generation -12.6%, GLP-1R inv ag inconclusive, GLP1R ag 18.3%, HEK293 tox inconclusive and MmCpn inh 1.2%.
`COc1ccc(C)cc1NC(=O)CCCN1C(=O)C(c2ccccc2)Oc2cccnc21` (centres undefined) gave CCT chaperon mod -2.3, uPA generation 2.2%, GLP-1R inv ag 10µM*, GLP1R ag 28.8%, HEK293 tox 0.0% and MmCpn inh 0.9%.
For Cc1cc(C)nc(OC(C(=O)O)C(OCc2ccccc2)(c2ccccc2)c2ccccc2)n1 (centres undefined) the results were CCT chaperon mod -1.5, uPA generation 8.4%, GLP-1R inv ag inconclusive, GLP1R ag 5.2%, HEK293 tox -12.5% and MmCpn inh -6.0%.
CC1(C(=O)N(Cc2ccccc2)Cc2ccccc2)CC1(Br)Br (centres undefined) was read as CCT chaperon mod -0.5, uPA generation 2.3%, GLP-1R inv ag 3.98µM*, GLP1R ag -6.6%, HEK293 tox 5.1% and MmCpn inh -4.5%.
Screening COc1ccc(CCNC(=O)C(C)n2nc(C)c3sc4ccccc4c3c2=O)cc1OC (centres undefined) returned GLP-1R inv ag -6.6% and HEK293 tox 6.0%.
Screening CCOc1cc(/C=N/NC(N)=S)cc(Br)c1OCc1ccccc1C returned CCT chaperon mod 1.7, uPA generation -12.4%, GLP-1R inv ag inconclusive, GLP1R ag -9.6%, HEK293 tox inconclusive and MmCpn inh 0.8%.
CC1CCN(c2ccc(-c3cccc(NC(=O)c4ccco4)c3)nn2)CC1 was read as CCT chaperon mod 0.3, uPA generation -15.0%, GLP-1R inv ag 11.2µM*, GLP1R ag 13.3%, HEK293 tox -15.3% and MmCpn inh -1.1%.
